Assay outcomes from PubChem.
Rows were chosen to be rich in hits. Some 2.8% of all compounds tested hit in one or more screens of this group.
KLK7 zymogen act: proKLK7 (human) activation, primary screen. P49862. purified proKLK7, EDANS-DABCYL substrate fluorescence; 100% is mature enzyme control, 0% vehicle. activation, % at 7 µM. 370,000 tested, 0.9% active. AID 652039;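 active = activation above the mean of all tested compounds plus 3 SD, computed per campaign excluding outliers beyond control limits, cut at about 13% in these data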
PP5 primary: PP5 (human) phosphatase inhibition; inhibition, % at 6.7 µM; purified PP5c, OMFP substrate fluorescence; 320,000 tested, 0.18% active; P53041;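 active = inhibition above the campaign's mean inhibition across all tested compounds plus 3 SD, cut at about 9.5% in these data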
PP1 counter: blocks human PP1-alpha phosphatase, a PP5 counter-screen; P62136; purified PP1alpha, OMFP fluorescence; inhibition, % at 6.7 µM; 320,000 tested, 0.9% active; AID 2235;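 active = inhibition above the mean inhibition of all tested compounds plus 3 SD, computed separately for each screening campaign, cut at about 15% in these data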
Target sequence (P62136 whole entry, looked up): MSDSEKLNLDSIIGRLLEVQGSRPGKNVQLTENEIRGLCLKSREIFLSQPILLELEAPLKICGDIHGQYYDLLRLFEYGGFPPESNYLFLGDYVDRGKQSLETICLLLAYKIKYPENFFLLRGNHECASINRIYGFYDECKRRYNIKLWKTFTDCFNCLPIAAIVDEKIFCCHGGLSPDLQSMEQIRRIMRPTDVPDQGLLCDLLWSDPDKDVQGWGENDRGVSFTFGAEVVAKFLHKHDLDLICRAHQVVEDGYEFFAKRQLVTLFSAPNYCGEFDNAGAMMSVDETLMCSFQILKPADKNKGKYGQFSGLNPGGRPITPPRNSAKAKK
PG9 Ab binder: PG9 antibody binding by small molecule. TR-FRET gp120-PG9 antibody binding. inhibition, % at 6.7 µM. 360,000 tested, 0.43% active; in the data active = inhibition above about 8.5%
NR1D1 modulator: Rev-erb alpha (human) modulation; P20393; Rev-erbα–FITC-DNA binding, fluorescence polarization, 90 min; activity, % at 10 µM; 370,000 tested, 0.79% active; AID 1259318;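 active = activity above about 14%, limit read from the data; passing the limit was not always enough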
GASC-1 inh: blocks human GASC-1 demethylase activity. Q9H3R0. GST-JMJD2C(1-420) H3K9me3 demethylation, DELFIA europium. inhibition, % at 2.35 µM. 330,000 tested, 0.069% active;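 active = more than half of a compound's replicate wells show inhibition beyond 50%, single wells judged on their own value; inconclusive = some, but no more than half, of replicates pass 50% inhibition; inactive = no replicate passes 50% inhibition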;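 also: signal counts dimethyl H3K9 product captured on neutravidin plate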
Target sequence (Q9H3R0 1-420 limits assumed): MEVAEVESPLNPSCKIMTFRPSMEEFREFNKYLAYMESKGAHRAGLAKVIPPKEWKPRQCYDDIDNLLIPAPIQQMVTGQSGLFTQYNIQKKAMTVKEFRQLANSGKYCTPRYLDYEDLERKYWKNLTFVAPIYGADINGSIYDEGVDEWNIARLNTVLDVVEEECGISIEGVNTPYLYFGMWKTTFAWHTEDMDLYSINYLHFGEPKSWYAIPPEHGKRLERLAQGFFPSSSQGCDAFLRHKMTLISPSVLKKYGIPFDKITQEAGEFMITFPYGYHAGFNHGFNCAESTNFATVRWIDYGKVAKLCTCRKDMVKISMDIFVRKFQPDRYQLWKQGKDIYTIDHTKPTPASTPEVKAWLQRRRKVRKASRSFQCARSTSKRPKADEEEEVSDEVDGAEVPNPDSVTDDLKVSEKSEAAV
proKLK7 act conf: confirmation of human kallikrein-7 zymogen activators; shares compounds with KLK7 zymogen act; purified proKLK7, EDANS-DABCYL substrate fluorescence; scaled: vehicle 0, mature enzyme 100; activation, % at 7 µM; 3,200 tested, 68% active; AID 686949;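 active = activation, as change over the incubation, above the mean of all tested compounds plus 3 SD, cut at about 13% in these data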
EDANS interfere: optically interferes with EDANS-DABCYL signal, flagging KLK7 hits | 3,200 tested, 80% active | activation, % at 7 µM | AID 686952 | EDANS-DABCYL substrate fluorescence interference, no enzyme, 4 h; solvent 0%, active enzyme control 100% | shares compounds with KLK7 zymogen act;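 active = activation above the all-compound mean plus 3 SD, ignoring values outside control-based bounds, cut at about 4.8% in these data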;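 also: value is the 4 h activation minus the activation read at time zero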
K7 EDANS ctr: EDANS fluorescence interference in dose response, no enzyme; shares compounds with KLK7 zymogen act; EDANS-DABCYL peptide fluorescence interference; EC50, µM; 250 tested, 20% active;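 active = compounds that raise the fluorescence signal in this interference counterscreen, with EC50 at or below 10 µM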;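 also: intact quenched peptide substrate alone read at 355 nm excitation and 520 nm emission; signal is fluorescence gain from T0 to T4 after four hours at room temperature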
Large screens that a line does not name were inactive (follow-up assays come after a bar, where shown).

CC(=O)Nc1ccc(S(=O)(=O)Nc2nc3ccccc3nc2Nc2ccc(S(N)(=O)=O)cc2)cc1	none
CCOC(=O)C(=NC(C)CC)NNc1ccc(Br)cc1 (centres undefined)	KLK7 zymogen act 16 | proKLK7 act conf 24 | EDANS interfere 26
COc1ccccc1N1C(=O)S/C(=C\c2cc(C)n(C)c2C)C1=O	KLK7 zymogen act 24.1 | proKLK7 act conf 31.7 | EDANS interfere 80.3
COc1ccc(OC)c2c1C(=O)CC2C (centres undefined)	KLK7 zymogen act 43 (no result: PP5 primary, PP1 counter, GASC-1 inh) | proKLK7 act conf 49 | EDANS interfere 49
CC(C(=O)O)N1c2cccc3cccc(c23)S1(=O)=O (centres undefined)	KLK7 zymogen act 22 (no result: PP5 primary, PP1 counter) | proKLK7 act conf 27 | EDANS interfere 28
COc1ccc(-c2csc(=Nc3c(C)n(C)n(-c4ccccc4)c3=O)n2C(C)(C)C)cc1	none
CCC(N=c1cc(-c2ccc(OC)cc2)oc2ccc(C)cc12)C(=O)O (centres undefined)	KLK7 zymogen act 36 | proKLK7 act conf 61 | EDANS interfere 72
O=C(N[C@H](C(=O)N1CCC[C@H]1C(=O)NCCc1ccccc1Cl)C1CCCCC1)c1ccc(Cl)c(Cl)c1	none (no result: PP5 primary, PP1 counter, GASC-1 inh)
COC(=O)C1=C(C)N(Cc2ccccc2C(F)(F)F)C(=NCc2cccc(C(F)(F)F)c2)NC1c1ccc(F)cc1 (centres undefined)	none (no result: PP5 primary, PP1 counter, GASC-1 inh)
CCS(=O)(=O)Nc1ccc2c(c1)C(=O)N(C)[C@@H]1CC[C@H](CC(=O)N[C@@H]3CCN(Cc4ccccc4)C3)O[C@H]1CO2	none (no result: PP5 primary, PP1 counter, PG9 Ab binder, GASC-1 inh)
Nc1ccc(-c2nc3cc(N)ccc3n2CCO)cc1	KLK7 zymogen act 68 | proKLK7 act conf 66 | EDANS interfere 69
CCc1cc2c(COC(=O)c3cccc(S(C)(=O)=O)c3)cc(=O)oc2cc1O	KLK7 zymogen act 508 | proKLK7 act conf 568 | EDANS interfere 559
NC[C@H]1O[C@H](O[C@H]2C(O[C@@H]3O[C@H](CO)[C@@H](O)[C@H]3O)[C@@H](O)[C@H](N)C[C@@H]2N)[C@H](N)[C@@H](O)[C@@H]1O (some centres undefined)	none (no result: KLK7 zymogen act, PP5 primary, PP1 counter, PG9 Ab binder, GASC-1 inh)
CN1C(=O)C[C@@](C#N)(C(=O)NCc2ccc3c(c2)OCO3)[C@H]1c1ccccc1	none (no result: PP5 primary, PP1 counter, PG9 Ab binder, GASC-1 inh)
Cc1cc(C)cc(Oc2coc3c(CN(C)C)c(O)ccc3c2=O)c1	KLK7 zymogen act 71 | proKLK7 act conf 69 | EDANS interfere 80
COc1ccccc1N1C(=O)c2ccccc2NC1c1ccc(O)cc1 (centres undefined)	KLK7 zymogen act 23 | proKLK7 act conf 20 | EDANS interfere 26
COc1ccc(-c2nnc(SCC(=O)NN=C/C=C\c3ccco3)n2-c2ccc(OC)cc2)cc1	none (no result: PP5 primary, PP1 counter, PG9 Ab binder, GASC-1 inh)
CC(=O)Nc1ccc(NC(=S)NC(=O)c2cc3ccccc3o2)cc1	none
Cc1cccc(C2=CC(=O)CC(C)(C)C2=O)c1	none (no result: PP5 primary, PP1 counter, GASC-1 inh)
CC[C@]12c3[nH]c4cc(-c5ccco5)ccc4c3CCN1C(=O)[C@@H](CC(=O)NCCc1ccccn1)C[C@@H]2C(=O)N1CCN(C(=O)C2CC2)CC1	KLK7 zymogen act 137 (no result: PP5 primary, PP1 counter, GASC-1 inh) | proKLK7 act conf 104 | EDANS interfere 124
Cc1cc(C)c2nc3nc(C)c(C)cc3c(N)c2c1	KLK7 zymogen act 50 (no result: PP5 primary, PP1 counter) | proKLK7 act conf 34 | EDANS interfere 41
Cc1cc(N2CCN(S(C)(=O)=O)C[C@@H]2C)ccc1N1CCN(Cc2ccccc2)[C@@H](C)C1	none (no result: PP5 primary, PP1 counter, GASC-1 inh)
CCCS(=O)(=O)c1c(S(=O)(=O)CCC)c2cc(-c3ccncc3)ccn2c1C(=O)OC	KLK7 zymogen act 66 | proKLK7 act conf 67 | EDANS interfere 65
COC(=O)COc1ccc(-c2ccc(F)cc2)cc1C=O	KLK7 zymogen act 13 | proKLK7 act conf inactive | EDANS interfere inactive
COCC(=O)Nc1ccc2c(c1)C(=O)N(C)[C@@H]1CC[C@@H](CC(=O)OC)O[C@H]1CO2	none (no result: PP5 primary, PP1 counter, PG9 Ab binder, GASC-1 inh)
COc1ccccc1C1C(C(=O)c2ccc(C)o2)=C(O)C(=O)N1c1cc(C)on1 (centres undefined)	GASC-1 inh inconclusive
C#CCNC(=O)C[C@H]1C[C@@]2(C(=O)OC)C(=C[C@H](C(C)(C)C)O[C@@H]2C)N(CCC2=CCCCC2)C1=O	none (no result: PP5 primary, PP1 counter, GASC-1 inh)
CON(c1nc(Cl)nc(N(C)C)n1)S(=O)(=O)c1ccccc1Cl	none
COC(=O)[C@]12C[C@H](CC(=O)NCc3cccc4ccccc34)C(=O)N(Cc3ccccc3)C1=C[C@H](C(C)C)O[C@@H]2C1CC1	none (no result: PP5 primary, PP1 counter, GASC-1 inh)
CCOC(=O)NN1C(=O)c2ccccc2NC1c1ccccn1 (centres undefined)	none
Nc1ccccc1C(=O)Nc1nccs1	KLK7 zymogen act 50 | proKLK7 act conf 14 | EDANS interfere 16
O=C(NCCc1c[nH]c2ccccc12)OCc1cn(Cc2cccc(C(F)(F)F)c2)nn1	none (no result: PP5 primary, PP1 counter, PG9 Ab binder, GASC-1 inh)
CC[C@]12c3[nH]c4cc(-c5ccco5)ccc4c3CCN1C(=O)[C@@H](CC(=O)NC(C)(C)C)C[C@@H]2C(=O)N1CCN(C(=O)C2CC2)CC1	KLK7 zymogen act 144 (no result: PP5 primary, PP1 counter, GASC-1 inh) | proKLK7 act conf 203 | EDANS interfere 163
COc1ccc(C2NC(=O)c3ccccc3N2)c(OC)c1OC (centres undefined)	KLK7 zymogen act 32.7 (no result: PP5 primary, PP1 counter, GASC-1 inh) | proKLK7 act conf 45.2 | EDANS interfere 47.2
COc1cc2c(cc1OC)CN(c1ccc3ccccc3n1)CC2	KLK7 zymogen act 41.6 | proKLK7 act conf 70.1 | EDANS interfere 79.9
CCOC(=O)CNS(=O)(=O)c1ccc2c3c(cccc13)C(=O)N2CC	KLK7 zymogen act 77.1 | proKLK7 act conf 63.9 | EDANS interfere 68.6
CCOC(=O)CSc1nc(N)c(C#N)cc1C#N	none
Cc1ccc(S(=O)(=O)NN2C(=O)c3ccccc3NC2(C)C)cc1	KLK7 zymogen act 49 | proKLK7 act conf 50 | EDANS interfere 43
Cc1ccc(-n2c(SCC(=O)NN=Cc3c[nH]c4ccccc34)nnc2-c2ccccc2)cc1	none (no result: PP5 primary, PP1 counter, PG9 Ab binder, GASC-1 inh)
CCC(=O)Nc1sc(C(=O)OC)c(C)c1C(=O)OC	none
COC(=O)COc1ccc(-c2ccccc2)cc1C=O	KLK7 zymogen act 14 | proKLK7 act conf inactive | EDANS interfere inactive
CC1CN(C2=Nc3cccc4cccc2c34)CC(C)O1 (centres undefined)	KLK7 zymogen act 44 | proKLK7 act conf inactive | EDANS interfere 5.7
COc1ccc(NC(=O)c2sc3nc(C)nc(N4CCN(c5ccccn5)CC4)c3c2C)cc1Cl	none
COc1ccc(-c2cc(C(=O)Oc3ccc([N+](=O)[O-])cc3)c3ccccc3n2)cc1	KLK7 zymogen act 33 | proKLK7 act conf 64 | EDANS interfere 71
COCCn1nnnc1C(c1cc2cccc(C)c2[nH]c1=O)N1CCN(c2ccccc2F)CC1 (centres undefined)	KLK7 zymogen act 20 | proKLK7 act conf 17 | EDANS interfere 17
O=C(/C=C/c1ccc(-c2ccccc2)cc1)NC1=NCCS1	none (no result: KLK7 zymogen act, PP5 primary, PP1 counter, PG9 Ab binder, GASC-1 inh)
COc1ccc2oc(=O)c(C(=O)N3CCN(C(=O)c4ccco4)CC3)cc2c1	KLK7 zymogen act 26 | proKLK7 act conf 27 | EDANS interfere 30
CC1(Cc2cc(Cl)ccc2C(F)(F)F)C(=O)Nc2ccc(-c3ccc(F)c(Cl)c3)cc21 (centres undefined)	none (no result: PP5 primary, PP1 counter, GASC-1 inh)
